Experiment [1] in a line: qHTS assay for small molecule agonists of the p53 signaling pathway - cell viability (AID 651633; calls by dose curve; further: nearly all actives have a fitted effect of over 30% in size; further: potency means the concentration at half of the fitted maximal effect). The note with it: p53RE-bla HCT-116 viability, ATP luminescence, 16 h; series mostly up to 83.3 µM. In outline:
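Viability counter-read: CellTiter-Glo luminescence (30 min, room temperature) in the same p53RE-bla plates. These plates had been exposed to compounds for 16 h at 37 C.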

Experiment [2] can be described thus: qHTS assay for small molecule disruptors of the mitochondrial membrane potential - cell viability (AID 720634; calls by dose curve;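 further: human HepG2 liver cancer cells; nearly all actives have a fitted effect of over 20% in size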). The note with it: HepG2 viability, ATP luminescence (CellTiter-Glo), 1 h; series mostly up to 83.2 µM. The procedure, abridged: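 Luminescence from CellTiter-Glo (ATP content) gave viability in HepG2 cells, read in the same wells as the MMP dye assay after 1 hr compound exposure at 37 C.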

Experiment [3] in a line: qHTS assay for small molecule disruptors of the mitochondrial membrane potential (AID 720635). Further: potency means the concentration at half of the fitted maximal effect. The note with it: HepG2 mitochondrial membrane potential, Mito-MPS dye ratio; series mostly up to 83.2 µM. In outline: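 Mitochondrial membrane potential tracked with Mito-MPS dye, red aggregates (ex 540/em 590 nm) against green monomers (ex 490/em 535 nm). Compound treatment 1 hr at 37C, dye 30 min in HepG2.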

Experiment [4] can be described thus: qHTS assay to test for compound auto fluorescence at 590 nm (red) in HepG2 cells (AID 720674). As to conditions: HepG2 autofluorescence, red 540/590 nm, 1 h; series mostly up to 91.3 µM. The procedure, abridged: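 We screened compounds on adherent HepG2 cells, incubating them for an hour at 37 C in 5% CO2 before reading emission at 590 nm under 540 nm excitation; values reflect equivalence to Rose Bengal sodium fluorescence.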

Experiment [5] in a line: qHTS assay to test for compound auto fluorescence at 535 nm (green) in HepG2 cells (AID 720675). As to conditions: green autofluorescence 485/535 nm, 1 h; series mostly up to 91.3 µM.
Experiment [6] can be described thus: qHTS assay to test for compound auto fluorescence at 590 nm (red) in HEK293 cells (AID 720679). As to conditions: red autofluorescence 540/590 nm; series mostly up to 91.3 µM. The procedure, abridged:
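Red channel, Ex/Em 540/590nm; signal expressed as equivalency to Rose Bengal sodium. HEK293, 2,000 cells/well, 10% dialyzed FBS; 23 nL compound pinned after 4-5 hr attachment; overnight 37C/5% CO2 before reading.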

Experiment [7] is described as follows: qHTS assay to test for compound auto fluorescence at 535 nm (green) in HEK293 cells (AID 720680). The note with it: green autofluorescence 485/535 nm; series mostly up to 91.3 µM.
The nature of experiment [8]: qHTS assay to test for compound auto fluorescence at 460 nm (blue) in HEK293 cell free culture (AID 720681). As to conditions: cell-free medium, autofluorescence 405/460 nm (blue); series mostly up to 91.3 µM. The procedure, abridged:
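Blue fluorescence (Ex 405/Em 460 nm, triamterene-equivalent) was read immediately after pin transfer of compound or DMSO into medium (DMEM, 10% FBS) without cells.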

Experiment [9] is described as follows: qHTS assay to test for compound auto fluorescence at 590 nm (red) in HEK293 cell free culture (AID 720683). As to conditions: cell-free medium autofluorescence, Ex540/Em590 red; series mostly up to 91.3 µM. The procedure, abridged:
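Red-channel autofluorescence of compounds in culture medium (DMEM, 10% FBS), no cells, measured at 540/590 nm. Rose Bengal sodium is the reference fluorophore for equivalence.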

A short description of experiment [10]: qHTS assay to test for compound auto fluorescence at 590 nm (red) in HepG2 cell free culture (AID 720684). The note with it: cell-free medium autofluorescence, red 540/590 nm; series mostly up to 91.3 µM. The procedure, abridged: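 Cell-free; medium MEM + 10% FBS; compound or DMSO added by pintool; read Ex 540/Em 590 nm; Rose Bengal sodium as red reference fluorophore.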

Experiment [11] is described as follows: qHTS assay to test for compound auto fluorescence at 460 nm (blue) in HepG2 cell free culture (AID 720685). The note with it: Cell-free culture medium, blue autofluorescence 405/460 nm; series mostly up to 91.3 µM. In outline: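 Cell-free plates of MEM plus 10% FBS received 23 nL compound or DMSO vehicle; blue-channel (405/460 nm) intensity scored against triamterene as reference fluorophore.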

A short description of experiment [12]: qHTS assay to test for compound auto fluorescence at 535 nm (green) in HepG2 cell free culture (AID 720686). The note with it: Cell-free medium, green autofluorescence 485/535 nm; series mostly up to 91.3 µM.
A short description of experiment [13]: qHTS assay to test for compound auto fluorescence at 460 nm (blue) in HepG2 cells (AID 720687). As to conditions: autofluorescence 405/460 nm, 1 h; series mostly up to 91.3 µM. The procedure, abridged:
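Blue-channel autofluorescence (Ex/Em 405/460 nm, triamterene-equivalent) was measured after 1 hr compound exposure at 37 C, 5% CO2. Cells were HepG2, plated overnight at 37 C in MEM plus 10% FBS.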

Experiment [14] has as its target Glucocorticoid receptor (Homo sapiens) (UniProt P04150). In words: qHTS assay to identify small molecule agonists of the glucocorticoid receptor (GR) signaling pathway (AID 720691; active means well fitted activation curve with a large enough effect in the signal ratio in the repeat runs, not every such curve was filed as active; the % refers to the signal ratio). The note with it: GR-bla HeLa, beta-lactamase reporter ratio, 18 h; series mostly up to 62.4 µM. The procedure, abridged:
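HeLa GR-bla reporter line; cells pre-incubated 4 h, compound in DMSO 18 h at 37 C; LiveBLAzer B/G FRET substrate 2 h RT; fluorescence intensity read-out.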

A short description of experiment [15]: qHTS assay for small molecules that induce genotoxicity in human embryonic kidney cells expressing luciferase-tagged ATAD5 (AID 651632). Further: nearly all actives have a fitted effect of over 15% in size. Further: potency means the concentration at half of the fitted maximal effect. The note with it: HEK293T ATAD5-luciferase induction, 16 h; series mostly up to 83.3 µM. In outline:
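Luminescence read-out: after 16 hr compound exposure at 37C, ATAD5-luciferase HEK293T cells received Amplite, 30 min RT, then CCD imaging. A rise in signal marks genotoxic stress.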

Experiment [16] in a line: qHTS assay for small molecules that induce genotoxicity in human embryonic kidney cells expressing luciferase-tagged ATAD5 - cell viability (AID 651634; calls by dose curve; further: nearly all actives have a fitted effect of over 25% in size). The note with it: HEK293T ATAD5-luc cells viability, CellTiter-Fluor, 15.5 h; series mostly up to 83.3 µM. In outline:
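HEK293T ATAD5-luc cells, 2,000/well; compound 15.5 hr, 37C/5% CO2; CellTiter-Fluor 30 min, 37C; fluorescence read.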

A short description of experiment [17]: qHTS assay to test for compound auto fluorescence at 535 nm (green) in HEK293 cell free culture (AID 720682). As to conditions: cell-free medium, green autofluorescence 485/535 nm; series mostly up to 91.3 µM. In outline: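 Using fluorescein as calibrant, autofluorescence was quantified at 485/535 nm in cell-free DMEM containing 10% FBS after pintool addition of compound or vehicle.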

Experiment [18] is described as follows: qHTS assay to test for compound auto fluorescence at 460 nm (blue) in HEK293 cells (AID 720678). As to conditions: blue autofluorescence 405/460 nm; series mostly up to 91.3 µM. The procedure, abridged:
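Blue read-out at excitation 405 nm and emission 460 nm follows overnight compound exposure of HEK293 cells at 37C in 5% CO2. Activity is given as auto fluorescence equivalency to triamterene.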

For experiment [19], the target named is Glucocorticoid receptor (Homo sapiens) (UniProt P04150). Briefly: qHTS assay to identify small molecule antagonists of the glucocorticoid receptor (GR) signaling pathway (AID 720692; active means well fitted inhibition curve with a large enough effect in the signal ratio in the repeat runs, not every such curve was filed as active; the % refers to the signal ratio). The note with it: GR-bla HeLa, beta-lactamase FRET ratio, dexamethasone-stimulated, 18 h; series mostly up to 58.5 µM. In outline:
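Read-out: beta-lactamase FRET substrate fluorescence, 2 h at room temperature, in HeLa cells stably carrying a GRE-driven bla reporter. Compounds were co-incubated with 5 nM dexamethasone agonist (final) for 18 h at 37 C.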

Experiment [20] can be described thus: qHTS assay for small molecule agonists of the p53 signaling pathway (AID 651631; calls by dose curve; further: nearly all actives have a fitted effect of over 15% in size). The note with it: HCT-116 p53RE-bla reporter, beta-lactamase FRET ratio, 16 h; series mostly up to 73.3 µM. In outline:
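Stably transfected HCT-116 cells (beta-lactamase behind p53 response elements) get compounds after a 5 h settling period; 16 h later at 37 °C, FRET substrate is loaded and fluorescence read after 2 h.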

Where “and” joins values, the source holds several entries; their conditions need not be identical. Equal values may be shown once. Inconclusive results are not listed. Calls of active or inactive are those of the source. Unless noted, the call rests on the fitted dose curve; in most records, active means well fitted curve in the direction sought with a large enough effect in the repeat runs; inconclusive means weak or mixed curves; inactive means no such curve, though single readings can be large; an effect the other way counts as inactive or inconclusive.

Sequence of Glucocorticoid receptor (Homo sapiens) (P04150 whole entry, looked up): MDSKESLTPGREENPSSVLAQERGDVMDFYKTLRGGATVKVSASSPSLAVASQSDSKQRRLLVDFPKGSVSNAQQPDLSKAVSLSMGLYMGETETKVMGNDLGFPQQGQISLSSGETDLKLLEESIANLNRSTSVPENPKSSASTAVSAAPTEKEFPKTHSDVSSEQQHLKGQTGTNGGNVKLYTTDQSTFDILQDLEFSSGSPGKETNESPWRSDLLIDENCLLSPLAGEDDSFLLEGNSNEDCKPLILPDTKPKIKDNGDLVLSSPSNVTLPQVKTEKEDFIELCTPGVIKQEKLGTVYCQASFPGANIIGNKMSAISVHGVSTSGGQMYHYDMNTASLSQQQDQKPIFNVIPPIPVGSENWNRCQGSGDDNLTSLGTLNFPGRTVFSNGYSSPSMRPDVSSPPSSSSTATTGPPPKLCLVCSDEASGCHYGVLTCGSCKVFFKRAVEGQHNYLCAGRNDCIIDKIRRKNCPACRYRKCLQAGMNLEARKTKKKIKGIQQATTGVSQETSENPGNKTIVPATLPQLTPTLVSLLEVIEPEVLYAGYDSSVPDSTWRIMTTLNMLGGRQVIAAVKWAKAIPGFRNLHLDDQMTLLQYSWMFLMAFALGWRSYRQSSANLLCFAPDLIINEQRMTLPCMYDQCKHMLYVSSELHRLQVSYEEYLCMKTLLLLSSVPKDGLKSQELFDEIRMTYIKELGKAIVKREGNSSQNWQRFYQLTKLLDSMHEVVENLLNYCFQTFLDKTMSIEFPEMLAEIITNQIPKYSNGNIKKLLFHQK

Consider `COc1cc([C@@H]2c3cc4c(cc3[C@H](O)[C@H]3COC(=O)[C@H]23)OCO4)cc(OC)c1OC`, for which the Potency entry in experiment [1], in [2], in [4], in [5], in experiment [6] and in experiment [7] was “inactive” in each case. Further, the Potency result in experiment [9], in [10], in experiment [12] and in experiment [14] was “inactive” throughout. Besides, the Potency in [3] was 150 nM (active) and 76.9 nM (active). Also, the compound was called inactive in experiment [8], in [11] and in experiment [13].

With `CCCCc1oc2ccccc2c1C(=O)c1cc(I)c(OCCN(CC)CC)c(I)c1`, the Potency entry in experiment [15], in experiment [16], in experiment [2], in experiment [4], in [5] and in experiment [6] was “inactive” each time. Also, the Potency result in experiment [7], in [9], in experiment [10] and in experiment [12] was “inactive” throughout. For the same compound, the Potency in experiment [1] was 26.6 µM (active) and 48.9 µM (active). In addition, the result in [8], in [11] and in experiment [13] was inactive.

In the case of `c1ccc(Nc2ccccc2)cc1`, the Potency result in experiment [15], in experiment [1], in experiment [16], in experiment [2], in experiment [4] and in experiment [5] was “inactive” in each case. Further, the Potency result in experiment [6], in [7], in experiment [17], in experiment [9], in experiment [10] and in experiment [12] was “inactive” throughout. In addition, the Potency in experiment [3] is 61.1 µM (active) and 19.3 µM (active). The compound was classed as inactive in [8], in experiment [11] and in experiment [13].

Turning to `CC(C)OC(=O)C(C)(C)Oc1ccc(C(=O)c2ccc(Cl)cc2)cc1`, the Potency entry in experiment [15], in experiment [16], in experiment [3], in experiment [4], in [5] and in [6] was “inactive” throughout. In addition, the Potency entry in experiment [7], in experiment [9], in experiment [10], in [12], in experiment [14] and in [19] was “inactive” each time. Also, the outcome in experiment [18], in [8] and in experiment [11] was inactive.

As to `CC(C(=O)O)c1cccc(C(=O)c2ccccc2)c1` (stereo not drawn), the Potency entry in experiment [20], in [2], in [3], in experiment [4], in [5] and in [6] was “inactive” throughout. Moreover, the Potency entry in [7], in experiment [17], in experiment [9], in [10] and in experiment [12] was “inactive” throughout. Besides, the outcome in experiment [18], in experiment [8], in experiment [11] and in experiment [13] was inactive.

As for `c1cc(N(CC2CO2)CC2CO2)ccc1OCC1CO1` (stereo not drawn), the Potency is 13.7 µM (active) and 17.2 µM (active) in experiment [15]; 68.7 µM (active) in experiment [1]. Besides, the Potency entry in [2], in experiment [3], in experiment [4], in [5], in [6] and in experiment [7] was “inactive” throughout. For the same compound, the Potency result in experiment [17], in experiment [9], in experiment [10] and in [12] was “inactive” each time. For the same compound, the compound was called inactive in experiment [8], in experiment [11] and in experiment [13].

With `O=C(/C=C/C=C/c1ccc2c(c1)OCO2)N1CCCCC1`, the Potency in [15] was 10.9 µM (active). In addition, the Potency result in experiment [1], in experiment [16], in experiment [2], in experiment [4], in experiment [5] and in [6] was “inactive” each time. In addition, the Potency entry in experiment [7], in experiment [17], in experiment [9], in experiment [10] and in experiment [12] was “inactive” in each case. Moreover, the result in experiment [18], in [8], in experiment [11] and in [13] was inactive.

As to `O=[N+]([O-])c1ccc2c(c1)Cc1ccccc1-2`, the Potency entry in experiment [15], in experiment [1], in experiment [16], in experiment [4], in [5] and in experiment [6] was “inactive” in each case. In addition, the Potency result in experiment [7], in [17], in experiment [9], in experiment [10], in [12] and in experiment [14] was “inactive” throughout. Besides, the call in [18], in experiment [8], in [11] and in [13] was inactive.

`CC1=CC2C3CC(C=C3C)C2C1` (stereo not drawn): the Potency entry in experiment [15], in experiment [1], in experiment [16], in [2], in experiment [3] and in experiment [4] was “inactive” each time. Besides, the Potency result in [5], in experiment [6], in experiment [7], in experiment [9], in experiment [10] and in [12] was “inactive” in each case. For the same compound, the Potency entry in [14] and in [19] was “inactive” each time. Also, the outcome in experiment [18], in experiment [8] and in experiment [11] was inactive.

For the origin of these results see PubChem BioAssay (Tox21).
